Reference: PubChem BioAssay (EPA / NIEHS)
Some compounds were tested as several samples or in several runs, with calls that do not always agree. Activity calls are given as the source filed them. How the source made its calls: active means hit-call score of the fitted dose curve at least 0.9, where 1 is the maximum; inactive means score below 0.9.

Experiments:
[1] = APR_HepG2_CellCycleArrest_24hr: Apredica 24-hour HepG2 Assay for Cell Cycle Arrest (AID 2282905); settings: imaging, actives raise or lower the signal;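 further: cell cycle arrest scored as ratio of 2N to 4N nuclear DNA content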
How it was run: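 Readout: Hoechst 33342 nuclear DNA content by high-content fluorescent imaging, six images/well, 20x. Human HepG2 liver cells, 24 hr compound exposure, 0.39–200 uM, final DMSO 0.5% v/v. Gain or loss fitted relative to DMSO baseline.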

[2] = APR_HepG2_NuclearSize_24hr: Apredica 24-hour HepG2 Assay for Nuclear Size (AID 2282907); settings: high-content imaging, actives raise or lower the signal
How it was run: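 Read-out: nuclear diameter from Hoechst 33342 (2 ug/mL) imaging of fixed HepG2 cells, 20x, six fields/well. Compounds ran at 0.39–200 uM for 24 hr, 0.5% DMSO final. Gain or loss was fitted bidirectionally relative to the DMSO baseline.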

[3] = APR_HepG2_CellLoss_24hr: Apredica 24-hour HepG2 Assay for Cell Loss (AID 2282908); settings: high-content imaging;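 on AC50: fit in both directions so a hit may be cell loss or gain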
How it was run: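 Read-out: Hoechst 33342-stained nuclei counted by automated fluorescence imaging after formaldehyde fixation and Triton permeabilization. Ten concentrations, 0.39 to 200 uM, duplicate wells, 0.5% DMSO final. Gain or loss of signal fitted relative to DMSO baseline.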

[4] = APR_HepG2_MicrotubuleCSK_24hr: Apredica 24-hour HepG2 Assay for Microtubule CSK Stabilty (AID 2282909); settings: HepG2 microtubule cytoskeleton imaging, actives raise or lower the signal
How it was run: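 Read-out: alpha-tubulin immunofluorescence intensity by automated high-content imaging of fixed HepG2 cells after 24 h compound treatment. Ten concentrations, 0.39 to 200 uM, in duplicate; DMSO 0.5% v/v. Taxol positive control; DMSO-normalized bidirectional curve fitting.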

[5] = APR_HepG2_MitoticArrest_24hr: Apredica 24-hour HepG2 Assay for Mitotic Arrest (AID 2282910); settings: high-content imaging, actives raise or lower the signal
How it was run: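 HepG2, 24 hr dosing, 0.39–200 uM, 0.5% DMSO final. Formaldehyde-fixed, Triton-permeabilised, anti-phospho-histone H3 plus Hoechst. ArrayScan imaging at 20x; bidirectional fit vs DMSO baseline.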

[6] = APR_HepG2_MitoMembPot_24hr: Apredica 24-hour HepG2 Assay for Mitochondrial Membrane Potential (AID 2282911); settings: imaging, actives raise or lower the signal
How it was run: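 HepG2 human liver cells were exposed 24 hr to compounds at 0.39–200 uM (final DMSO 0.5% v/v) in duplicate. MitoTracker Red CMXRos (250 nM, 30 min) was loaded before formaldehyde fixation; fluorescence was imaged by ArrayScan HCS and fitted bidirectionally versus DMSO.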

[7] = APR_HepG2_MitoMass_24hr: Apredica 24-hour HepG2 Assay for Mitochondrial Mass (AID 2282912); settings: high-content imaging, actives raise or lower the signal
How it was run: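 HepG2, 24 hr dosing, 10 concentrations 0.39–200 uM in duplicate, DMSO 0.5% final. MitoTracker Red CMXRos 250 nM, 30 min pre-fix; 3.7% formaldehyde fix. Imaging-based fluorescence intensity; gain/loss fit vs DMSO baseline.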

[8] = APR_HepG2_p53Act_24hr: Apredica 24-hour HepG2 Assay for p53 Activation (AID 2282913); settings: high-content imaging, actives raise or lower the signal;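 further: p53 protein immunofluorescence averaged per cell in HepG2 with Hoechst nuclei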
How it was run: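 HepG2 cells exposed 24 hr to compounds at 0.39–200 uM (10 concentrations, duplicate), final DMSO 0.5% v/v. After formaldehyde fixation and Triton permeabilization, p53 was immunolabeled (sheep anti-p53, Cy5 secondary) with Hoechst 33342 nuclear counterstain, then imaged by high-content fluorescence microscopy.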

[9] = APR_HepG2_CellCycleArrest_72hr: Apredica 72-hour HepG2 Assay for Cell Cycle Arrest (AID 2282914); settings: high-content imaging, actives raise or lower the signal
How it was run: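 HepG2 cells were exposed to compounds at 0.39–200 uM (0.5% v/v DMSO final, duplicates) for 72 hr, fixed in 3.7% formaldehyde, permeabilized and stained with Hoechst 33342. Nuclear DNA content was quantified by high-content imaging; gain or loss of signal was fitted bidirectionally against DMSO.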

Row | SMILES | outcome [1] | outcome [2] | outcome [3] | outcome [4] | outcome [5] | outcome [6] | outcome [7] | outcome [8] | AC50 [9] | outcome [9] | AC50 [1] | AC50 [3] | AC50 [5] | AC50 [6] | AC50 [4] | AC50 [7]
1 | ClC1C(Cl)C(Cl)C(Cl)C(Cl)C1Cl (configuration not stated) | inactive | inactive | inactive | inactive | inactive | inactive | inactive | inactive | 141 µM (active) | inactive | – | – | – | – | – | –
2 | CCS(=O)(=O)c1cccnc1S(=O)(=O)NC(=O)Nc1nc(OC)cc(OC)n1 | inactive | inactive | inactive | inactive | inactive | inactive | inactive | inactive | – | inactive | – | – | – | – | – | –
3 | COC(=O)c1ccccc1S(=O)(=O)NC(=O)N(C)c1nc(C)nc(OC)n1 | inactive | inactive | inactive | inactive | inactive | inactive | inactive | inactive | – | inactive | – | – | – | – | – | –
4 | CCC(C)(NC(=O)c1cc(Cl)c(C)c(Cl)c1)C(=O)CCl (configuration not stated) | – | inactive | – | inactive | – | – | inactive | inactive | – | inactive | 12.8 µM (active) | 32.3 µM (active) | 8.8 µM (active) | 30.1 µM (active) | – | –
5 | Cc1cc(C)nc(NC(=O)NS(=O)(=O)c2ccccc2C(=O)OC2COC2)n1 | inactive | inactive | inactive | inactive | inactive | inactive | inactive | inactive | – | inactive | – | – | – | – | – | –
6 | CNC(=O)CSP(=S)(OC)OC | inactive | inactive | inactive | inactive | inactive | inactive | inactive | – | – | inactive | – | – | – | – | – | –
7 | Cc1[nH]c(=O)n(C(C)(C)C)c(=O)c1Cl | inactive | inactive | inactive | inactive | inactive | inactive | inactive | – | – | inactive | – | – | – | – | – | –
8 | CC(C)(C)C(O)/C(=C\c1ccc(Cl)cc1Cl)n1cncn1 (configuration not stated) | inactive | inactive | inactive | inactive | inactive | inactive | inactive | inactive | – | inactive | – | – | – | – | – | –
9 | CCOC1Oc2ccc(OS(C)(=O)=O)cc2C1(C)C (configuration not stated) | inactive | inactive | inactive | inactive | inactive | inactive | inactive | – | – | inactive | – | – | – | – | – | –
10 | O=S1OCC2C(CO1)C1(Cl)C(Cl)=C(Cl)C2(Cl)C1(Cl)Cl (configuration not stated) | inactive | inactive | inactive | inactive | inactive | inactive | inactive | inactive | 95.3 µM (active) | – | – | – | – | – | – | –
11 | C#CCN1C(=O)COc2cc(F)c(N3C(=O)C4=C(CCCC4)C3=O)cc21 | inactive | inactive | inactive | inactive | inactive | inactive | inactive | – | – | inactive | – | – | – | – | – | –
12 | CC[C@H](C)[C@H]1O[C@]2(C=C[C@@H]1C)C[C@@H]1C[C@@H](C/C=C(\C)[C@@H](O[C@H]3C[C@H](OC)[C@@H](O[C@H]4C[C@H](OC)[C@@H](O)[C@H](C)O4)[C@H](C)O3)[C@@H](C)/C=C/C=C3\CO[C@@H]4[C@H](O)C(C)=C[C@@H](C(=O)O1)[C@]34O)O2 (tested in a mixture with another compound) | – | inactive | – | – | – | inactive | – | inactive | 21.6 µM (active) | – | 12.7 µM (active) | 12.2 µM (active) | 111 µM (active) | – | 120 µM (active) | 114 µM (active)
13 | CC(C)OC(=O)Nc1cccc(Cl)c1 | inactive | inactive | inactive | inactive | inactive | inactive | inactive | inactive | – | inactive | – | – | – | – | – | –
14 | CNC(=O)/C=C(\C)OP(=O)(OC)OC | inactive | inactive | inactive | inactive | inactive | inactive | inactive | – | – | inactive | – | – | – | – | – | –
15 | CCOc1nc(NC)nc(NC(=O)NS(=O)(=O)c2ccccc2C(=O)OC)n1 | inactive | inactive | inactive | inactive | inactive | inactive | inactive | inactive | – | inactive | – | – | – | – | – | –
16 | Clc1ccccc1-c1nnc(-c2ccccc2Cl)nn1 | – | inactive | inactive | inactive | inactive | – | inactive | – | – | inactive | 67.6 µM (active) | – | – | 59.5 µM (active) | – | –
17 | N#Cc1c(Cl)c(Cl)c(Cl)c(C#N)c1Cl | inactive | inactive | inactive | inactive | inactive | inactive | inactive | inactive | – | inactive | – | – | – | – | – | –
18 | CCN(CC)C(=O)SCc1ccc(Cl)cc1 | inactive | inactive | inactive | inactive | inactive | – | inactive | inactive | – | inactive | – | – | – | 22.8 µM (active) | – | –
